From PubChem BioAssay AID1508600 (Functional Genomics Laboratory (NCATS/FGL), 2020)
The campaign covered roughly 53,000 sequences. About 3,700 (7%) were called active. This is one part of a sample in which actives are shown more often than they occur.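 Rule for the calls: active = gene knockdowns whose robust z-score for IL-1 alpha signal is at least 2 or at most -2, so actives lie on both sides; inactive = the rest.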

test: Components of the Cytosolic LPS Sensing Pathway: Gene Identification via Genome-wide siRNA Screen; conditions: RAW264.7 macrophages, IL-1a HTRF, actives lie on both sides, screened at 100 nM (by protocol), cells primed 5 h with Pam3CSK4 first;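 note: robust z of the log signal after scaling to non-targeting control siRNA wells of the plate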
Procedure, shortened: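 Supernatant IL-1a by HTRF from RAW264.7 cells primed with Pam3CSK4 (5 hours) and transfected with LipidA (24 hour) after 48h siRNA knockdown at 100 nM; cell viability checked with CellTiter-Glo.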

Sequence	z-score
GGACUUUGAAAAAGAUGCATT against Fkbp7	1.21 (inactive)
GGUUAACGGAUCAACAUUUTT against Ube2d2a	1.71 (inactive)
CCAACCUAUAAGUUAAUGATT against Mrps22	-0.735 (inactive)
GGAGCGAUCUGAAAAUUUGTT against Rasip1	-0.365 (inactive)
GCUAAUAACUUUUCAGUGATT against Olfr381	0.549 (inactive)
GGGCAUAUGAGAUUUAUUATT against Trappc2	-0.423 (inactive)
GGAGAUUUCUGAAACUAGATT against Tiaf2	-2.09 (active)
GGCUUAUUGGAAGAGGACGTT against Ier5	0.559 (inactive)
GCUAGACUUCUUUGUGCGATT against Abhd8	0.656 (inactive)
GGACAAUUGAAUACCUAGATT against Hadha	0.151 (inactive)
GGCAUUCUGAAAACAACUCTT against Hvcn1	2.02 (active)
GCUCAUCUCGAUUUGACUGTT against Cln3	-1.67 (inactive)
GGUUGUCUUCAACACCAAATT against Lgals7	-0.147 (inactive)
CGGUAUAUAGAUCACUUCUTT against Olfr56	0.276 (inactive)
GGAUAAGAGAAAAACAGAATT against Ect2	0.141 (inactive)
GGUAAAAACUUUCCUUUAGTT against Prph2	1.48 (inactive)
GGACUGUAUGUGGAAUGGCTT against Bmyc	-0.46 (inactive)
CCACGACACGCAAGAUGAGTT against Fzd8	-0.756 (inactive)
GGAUCUCAGAUUUACUGUCTT against Dedd2	0.484 (inactive)
GGAAAAUCUGGAGUUCUUCTT against Npas1	1.3 (inactive)
GGUCUUUCCGGCAGUUCUUTT against Rxrg	-2.27 (active)
GGGAGAACAGUGUUCAGAGTT against Bhlha15	-0.151 (inactive)

Sequence	z-score
GGCAUCCUUGAGCUUUAAATT against Nufip2	-0.0213 (inactive)
GCACACAUCAAGAAACUUGTT against Mxi1	0.963 (inactive)
CCUUCAUUCUCAUUGGCAUTT against Olfr591	-0.163 (inactive)
GGUGCUGAGGCUGAUUCUCTT against Capn15	3.35 (active)
CCCUGGUCGUCAUUUUCAATT against Morc2b	1.54 (inactive)
GAGUAUCAUUUCCUGUUUUTT against Olfr389	-0.395 (inactive)
GUUUCUCGAAGAGCAUCCUTT against Cyb5a	0.732 (inactive)
GCAGUUGAGUCCACCUCAATT against Ccdc187	2.18 (active)
GAGCCAAAUCAGGAACAGCTT against Trim29	1.4 (inactive)
GGUCGGGAUUUAAUUUGUATT against Bbs9	0.978 (inactive)
GGAUGAUGACUUCCUAGGGTT against Cpne7	-0.622 (inactive)
GCAAGCUAAUGAGCUACAATT against Samd9l	-0.107 (inactive)
GGCACAAGUCCAUGUUGUUTT against Emg1	-0.161 (inactive)
GGAUGUGAAACAUGCUUUUTT against Olfr1030	0.536 (inactive)
GCCAAGUGCUACAACAUCCTT against Ifitm5	-0.64 (inactive)
GCGGGAGAGCUAUGAAACATT against Mrps21	-0.0502 (inactive)
CCUCAUCCAACAUACCUAUTT against Olfr665	-0.665 (inactive)
GGACUUUCACAGACCACUUTT against Rgma	0.999 (inactive)
GGCAUCCAAUCCUGUGGAGTT against Bcl11a	-0.62 (inactive)
CCCUAGAAGAAUCAAGCUCTT against Prune2	-1.35 (inactive)
GCUGAAUCACUACCAGUCATT against Zfp462	1.27 (inactive)
GCGAAUUGGAACAGCUGACTT against Sh3glb1	-0.982 (inactive)

Sequence	z-score
GGAUGUCUCGGCAUAGUUCTT against Lpar1	-0.64 (inactive)
GGACUAUGUCUUUGACAAATT against Cdyl2	-0.133 (inactive)
CCCAGACCAUACUACGGAUTT against Calb2	-1.25 (inactive)
GGCUGAUCUCUUUUGCCAGTT against Reg2	0.00409 (inactive)
GGACUGAAGUCCUUGACACTT against Lgi3	-1.46 (inactive)
CGAGAUGGGAGAUUGAAAUTT against Ms4a8a	0.47 (inactive)
GGAAGAAGUCAGAUGUGGATT against Radil	-0.315 (inactive)
GGCUAUACCUUGGUAGAUATT against Parvg	-1.19 (inactive)
GGAAGAUGAAAGUUCCAUATT against Ankar	1.17 (inactive)
GCCAAUUGGACCUUAGAAATT against Nup107	-2.58 (active)
GGACAAAUUCUACAUCAGCTT against Adam8	0.0533 (inactive)
GGUGACAGGUCAGAAAGUCTT against Tor1aip2	-2.78 (active)
GCAUCUCUCUAAUAGCCUUTT against Nop16	1.24 (inactive)
GGAUCCUUUGGUUAUAAGATT against Nav1	-1.28 (inactive)
GGAAGGCCAUUUCAACUAATT against Olfr1367	1.54 (inactive)
GGUUUUGAGCAAAAUUCUATT against Nrd1	0.985 (inactive)
GACUUACUUGCAUCACUGATT against Vmn1r4	-0.732 (inactive)
GGCAAAUAGUUUCUUCAAUTT against Npnt	-0.485 (inactive)
GCCUGACAUUGGGACAAAGTT against Trim34a	0.179 (inactive)
GCCUCCAGUAUCAUAAUUGTT against Antxr2	1.26 (inactive)
GCAGGAGUAAGAAUGAAUGTT against Luzp1	0.999 (inactive)
GCGUAGGUCAUCCUUGUAATT against Samd4	-2.22 (active)

Sequence	z-score
GGAAAUUGUUGUUUCCCGUTT against Sf3b3	-1.45 (inactive)
CGCAUGUUCAUAGGACUGCTT against Olfr1420	0.453 (inactive)
GCUAAAAUAUUAGGGAAGCTT against Timm29	0.429 (inactive)
GGAUGGUAACCAUCAUAUUTT against Vmn1r54	-0.887 (inactive)
GGUGCUAGUGGUGACCAUGTT against Pign	2.2 (active)
CCGAAAUAAGGCUAGCUCATT against Rfx6	-0.282 (inactive)
CCAAGGGAAGAUUCAAAUUTT against Abcc8	2.29 (active)
GACUCAUUCUGCAAUGAAGTT against Ifna5	0.105 (inactive)
GCUGACCUAUUCUGAUCCATT against Chchd4	-0.223 (inactive)
GGUACCAUUCGUUCAAACCTT against 3830406C13Rik	0.416 (inactive)
GGAAUUUUCAAGGAACAAUTT against Il1rapl2	-1.8 (inactive)
GGAGAAGCCAGGAGUUUACTT against Klk6	1.71 (inactive)
GGCUGUGGUAUUUUUGGUUTT against Vopp1	2.15 (active)
GGAAACAGGAAACAAUCUATT against Ccdc69	0.609 (inactive)
CCACAUCUGAGACUAUUCATT against Crhr1	2.46 (active)
GGAACCAUGAAAUAAAUGUTT against Acad8	0.684 (inactive)
GGAUGAUGAGAGAAACAAATT against Jak1	3.78 (active)
GCAGAAGUAUUACUGGAUGTT against Olfr572	0.841 (inactive)
GGAAUUGAAGGGUACUUAATT against Fam111a	-1.97 (inactive)
GCGCUUCCAAUAACAAAAATT against 1700123L14Rik	-2.19 (active)
CGGAUACAGGUUCGGGUAATT against Nemp1	1.06 (inactive)
GGCUACCAUGGACACAUCATT against Magea7-ps	-2.31 (active)

Sequence	z-score
GCCUAAUGCCAACUCACAATT against Samd7	-1.49 (inactive)
ACAUACCAGUCUCUGUACCTT against Pigu	-1.56 (inactive)
GGUAUCAGAGCUGUGUUCUTT against Cpped1	-1.48 (inactive)
CGGCAGUCGUGAGACAUAUTT against Camk1d	-1.01 (inactive)
GGAAGGCCGCAUACUGAUGTT against Scgn	-0.218 (inactive)
GGCAGCUAUUGCUCUGGAATT against 5730596B20Rik	-0.293 (inactive)
GCUCAUUCUUACCAAUCUCTT against Vsig2	-2.25 (active)
GCCAUCGUCUACCUAUGACTT against Olfr358	-1.85 (inactive)
GGAGCAUGAGGAUUACUGUTT against Trafd1	0.731 (inactive)
GGCCUGUGGUUAUGCUGUGTT against Cyp2b10	-0.716 (inactive)
CGGUUAGAGCAUUAAGUUCTT against Lias	0.817 (inactive)
GCUUCCUACGGUGUGUCAATT against Hnrnpu	-2.43 (active)
GGACCACUAGACCUGAUAATT against Itgb1bp1	0.116 (inactive)
GCCCUUUCAUCAAUAAUGUTT against Slc12a7	-0.113 (inactive)
GGAAGACUUGAGAAAUCACTT against Coro1c	1.24 (inactive)
GGUUGUUGUGACCUUCCUGTT against Bod1	-2.65 (active)
GGACCUGAGUUAGGAGAAUTT against Zfp105	-2.06 (active)
GGUCUCUUUCAUGCUCGCATT against Agr3	3.06 (active)
GCAAAUUCCAGUGAAAGCCTT against Papola	1.12 (inactive)
GCCUUUGCAUGGCAGUCUATT against Zfp825	-0.716 (inactive)
